GTP binding signal, raw median fluorescence (lower = inhibition) (MCF (arbitrary fluorescence units)) and outcome data for 40 compounds are collected here from PubChem BioAssay.

Each structure is given as a SMILES string. For some of these results: Potency and affinity values are given separately. The source made the active and inactive calls.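 How the source made its calls, unless noted: active means dose-response curve with midpoint inside the tested range, moderate steepness, significant amplitude and little compound fluorescence or bead-attachment interference; inactive means the rest.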

The target in one test is Ras-related C3 botulinum toxin substrate 1 (Homo sapiens) (UniProt P63000). As to the kind of experiment: wildtype Rac1 GTP binding inhibitors, dose response, biochemical, multiplex bead flow cytometry (AID 1340;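 active means dose curve with midpoint inside tested range, moderate steepness, plateau gap beyond fit error, low compound glow and bead-link interference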). The conditions noted are these: GST-Rac1 beads, Bodipy-FL-GTP binding; at 100 µM (top of the series) unless noted.
`Cc1ccc(/C=N/NC(=O)C2CCN(Cc3ccc(F)cc3Cl)CC2)o1` returned a GTP binding signal, raw median fluorescence (lower = inhibition) (MCF (arbitrary fluorescence units)) of 241.
On to `COCCNC(=S)Nc1cc(OC)c(OC)cc1C#N`, for which the GTP binding signal, raw median fluorescence (lower = inhibition) (MCF (arbitrary fluorescence units)) stood at 144.
Still for that read-out and setting: then `COc1ccc(/C=N/NC(=O)c2cccnc2)cc1Cn1nc([N+](=O)[O-])c(Br)c1C`, with 153.
`c1ccc(C2=Nn3c(nnc3-c3ccco3)SC2)cc1` registered a GTP binding signal, raw median fluorescence (lower = inhibition) (MCF (arbitrary fluorescence units)) of 183.
`C=CCN1C(=NC(=O)CCCC(=O)O)SC2CS(=O)(=O)CC21` (stereo unspecified) gave a GTP binding signal, raw median fluorescence (lower = inhibition) (MCF (arbitrary fluorescence units)) of 312.
The same measure, in the same setting: with `COc1cccc2cc(-c3ccnc(=S)[nH]3)oc12` the figure was 140; with `CCOc1c2ccc(C(=O)N[C@H](C)C3CCCCC3)cc2nn1CCOC`, 197.
In turn, `O=C(NC1CC2CCCC(C1)N2C(=O)Nc1ccc(Cl)c(C(F)(F)F)c1)C1CC1` (stereo unspecified) displayed a GTP binding signal, raw median fluorescence (lower = inhibition) (MCF (arbitrary fluorescence units)) of 185.
`CCC(C)NC(=O)CSc1nc2n[nH]c(C)c2c(=N)n1-c1ccc(OC)cc1` (stereo unspecified) displayed a GTP binding signal, raw median fluorescence (lower = inhibition) (MCF (arbitrary fluorescence units)) of 111.
Consider `O=[N+]([O-])c1cc2oc3c(c2c(C=NCc2ccccc2)c1O)CCCC3`, for which the GTP binding signal, raw median fluorescence (lower = inhibition) (MCF (arbitrary fluorescence units)) is 179.
In the case of `Cc1nnc(-n2ncc(C#N)c2N)c2nn(-c3cccc(Cl)c3)c(C)c12`, the GTP binding signal, raw median fluorescence (lower = inhibition) (MCF (arbitrary fluorescence units)) is 198.
Compound `Cc1ccc(-c2ccc(/C=C(\C#N)C(=O)Nc3cc(C)nn3-c3ccccc3)o2)cc1` came in with a GTP binding signal, raw median fluorescence (lower = inhibition) (MCF (arbitrary fluorescence units)) of 498.
`Cn1c(=O)c2c(nc(N3CCc4ccccc4C3)n2C)n(C)c1=O`: the GTP binding signal, raw median fluorescence (lower = inhibition) (MCF (arbitrary fluorescence units)) came to 193.
`Nc1c(S(=O)(=O)c2cccc(Cl)c2)c2nc3ccccc3nc2n1/N=C/c1ccc(O)c(O)c1` yielded a GTP binding signal, raw median fluorescence (lower = inhibition) (MCF (arbitrary fluorescence units)) of 99.4.
Consider `CSc1ncccc1C(=O)OCC(=O)N1CCOCC1`, for which the GTP binding signal, raw median fluorescence (lower = inhibition) (MCF (arbitrary fluorescence units)) is 170.
The same measure, in the same setting: then `CCOc1cc(/C=N/NC(=O)c2cccs2)cc([N+](=O)[O-])c1O`, with 108; and `O=c1c2ccccc2nc2c3ccccc3c(NCCO)nn12`, with 165; and `COc1cc([N+](=O)[O-])cc(/C=N/NC(=O)c2ccc(NC(=O)c3ccc(C)cc3)cc2)c1O`, with 226.
The same measure, in the same setting: then `O=c1c2ccccc2nc2c3ccccc3c(NCCN3CCOCC3)nn12`, with 132.
The same measure, in the same setting: then `O=c1c(/C=N/Nc2ccccc2)c(Sc2nnnn2-c2ccccc2)nc2ccccn12`, with 308; and `COc1cccc(Nc2ccccc2C(=O)O)c1`, with 78.2.

In a further test the target is GTPase HRas (Homo sapiens) (UniProt P01112). As to the kind of experiment: activated Ras mutant GTP binding inhibitors, dose response, biochemical, multiplex bead flow cytometry (AID 1341).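 Further: GST-tagged constitutively activated Ras mutant immobilized on beads and multiplexed with other GTPases.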 The following applies: bead-based flow cytometry, Bodipy-FL-GTP binding; series mostly up to 100 µM. (In flow cytometry, cells or beads pass a laser one at a time.)
With `COc1cc2[nH]c(=S)nc(NCc3cccs3)c2cc1OC`, the call was inactive.
On the same count and under the same terms, then `Cc1nnc(N2CCOCC2)c2nn(-c3ccccc3)c(C)c12`, with “inactive”; and `Cc1ccc(C(=O)c2ccccc2C(=O)O)cc1`, with “inactive”; and `COc1ccc(S(=O)(=O)N2CCCCC2)cc1NC(=O)c1ccc([N+](=O)[O-])o1`, with “inactive”.
On to `CCOc1ccc2c(c1)c(N=NC(=N)N)c(O)n2C`, for which the compound was called inactive.
As to `O=C(OC(C(=O)NCc1cccs1)c1ccccn1)c1cccs1` (stereo unspecified), the call was inactive.
Still for that read-out and setting: then `CCN(CC)c1ccc(/C=C(/C#N)c2nc3ccc(C)cc3[nH]2)c(OC(C)C)c1`, with “inactive”; and `O=C(Nc1nccs1)c1ccc(-c2cccc([N+](=O)[O-])c2)o1`, with “inactive”.
On the same count and under the same terms, with `COc1ccc(-c2cc(C(F)(F)F)c3c(n2)sc2c(O)cc(=O)[nH]c23)c(OC)c1` the entry was “inactive”; with `COc1cc(N2CCCC2)c(OC)cc1/C=c1/sc2nc3ccccc3n2c1=O`, “inactive”.
Still for that read-out and setting: with `COC(=O)c1ccccc1NC(=O)CSCC(=O)Nc1ccccc1OC` the entry was “inactive”; with `O=C(O)c1cc([N+](=O)[O-])ccc1NCc1ccccc1Cl`, “inactive”; with `Cc1cc(NCc2ccccn2)n2c(nc3ccccc32)c1C#N`, “inactive”.
Take `COc1ccc(CC(C)N2CCN(Cc3ccccc3)CC2)c(OC)c1` (stereo unspecified): the call was inactive.
Still for that read-out and setting: with `O=c1n(Cc2ccc(Cl)cc2)c2sc3c(c2c2ncnn12)CCCC3` the entry was “inactive”; with `NC(=O)c1cc2nc(-c3ccco3)cc(C(F)(F)F)n2n1`, “inactive”.
The same measure, in the same setting: then `CCN(CC)c1ccc(/C=C/C(=O)c2ccc(Br)cc2)cc1`, with “inactive”.
Still for that read-out and setting: then `COc1ccccc1OCCn1cc(C(=O)O)c2c(Cl)cccc21`, with “inactive”; and `O=C(c1cccnc1SCCc1ccccc1)N1CCOCC1`, with “inactive”; and `Cc1ccc(/C=N/NC(=O)C2CCN(Cc3ccc(F)cc3Cl)CC2)o1`, with “inactive”.
On to `COCCNC(=S)Nc1cc(OC)c(OC)cc1C#N`, for which the outcome was inactive.
As for `COc1ccc(/C=N/NC(=O)c2cccnc2)cc1Cn1nc([N+](=O)[O-])c(Br)c1C`, the call was inactive.
As for `c1ccc(C2=Nn3c(nnc3-c3ccco3)SC2)cc1`, the outcome was inactive.
On the same count and under the same terms, with `C=CCN1C(=NC(=O)CCCC(=O)O)SC2CS(=O)(=O)CC21` (stereo unspecified) the entry was “inactive”.
The same measure, in the same setting: with `COc1cccc2cc(-c3ccnc(=S)[nH]3)oc12` the entry was “inactive”; with `CCOc1c2ccc(C(=O)N[C@H](C)C3CCCCC3)cc2nn1CCOC`, “inactive”; with `O=C(NC1CC2CCCC(C1)N2C(=O)Nc1ccc(Cl)c(C(F)(F)F)c1)C1CC1` (stereo unspecified), “inactive”.
As to `CCC(C)NC(=O)CSc1nc2n[nH]c(C)c2c(=N)n1-c1ccc(OC)cc1` (stereo unspecified), the compound was classed as inactive.
Still for that read-out and setting: then `O=[N+]([O-])c1cc2oc3c(c2c(C=NCc2ccccc2)c1O)CCCC3`, with “inactive”; and `Cc1nnc(-n2ncc(C#N)c2N)c2nn(-c3cccc(Cl)c3)c(C)c12`, with “inactive”.
On to `Cc1ccc(-c2ccc(/C=C(\C#N)C(=O)Nc3cc(C)nn3-c3ccccc3)o2)cc1`, for which the call was inactive.
With `Cn1c(=O)c2c(nc(N3CCc4ccccc4C3)n2C)n(C)c1=O`, the compound was called inactive.
Consider `Nc1c(S(=O)(=O)c2cccc(Cl)c2)c2nc3ccccc3nc2n1/N=C/c1ccc(O)c(O)c1`, for which the outcome was inactive.
Take `CSc1ncccc1C(=O)OCC(=O)N1CCOCC1`: the compound was called inactive.
`CCOc1cc(/C=N/NC(=O)c2cccs2)cc([N+](=O)[O-])c1O`: the outcome was inactive.
On the same count and under the same terms, with `O=c1c2ccccc2nc2c3ccccc3c(NCCO)nn12` the entry was “inactive”; with `COc1cc([N+](=O)[O-])cc(/C=N/NC(=O)c2ccc(NC(=O)c3ccc(C)cc3)cc2)c1O`, “inactive”; with `O=c1c2ccccc2nc2c3ccccc3c(NCCN3CCOCC3)nn12`, “inactive”.
Take `O=c1c(/C=N/Nc2ccccc2)c(Sc2nnnn2-c2ccccc2)nc2ccccn12`: the result was inactive.
Same read-out and setting: then `COc1cccc(Nc2ccccc2C(=O)O)c1`, with “inactive”.
